Experimental findings from PubChem BioAssay (NCI) are described below.

Compounds without any hit were thinned out: in the full panel of roughly 79,000, 15% have a hit. Active and inactive are the calls of the source. Rule as the data show it: active = growth inhibition above about 70%; inactive = the rest.

The nature of this assay: NCI Yeast Anticancer Drug Screen. Data for the bub3 strain (AID 167). As to conditions: S. cerevisiae bub3 mutant strain, at 50.0 µM, active compounds read high. Put shortly: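 Yeast carrying a defined mutation is treated with each compound, and growth is compared with that of vehicle-exposed cells to give inhibition.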
`CCOC(=O)C1CC(O)c2ccc(Cl)cc2N1` (stereo not given): the growth inhibition was 9.6% (inactive). In the case of `C1=C(c2ccccc2)OC(c2ccccc2)=C(c2ccccc2)[P+]1(c1ccccc1)c1ccccc1`, the growth inhibition is 99.5% (active).

Regarding `COc1ccc(N(N=Nc2ccccc2)C(C)=O)cc1`, the growth inhibition was -16.7% (inactive). `CCOC(=O)c1nnn(Cc2ccccc2)c1N`: the growth inhibition is 1.7% (inactive). On to `CCCc1nc(N)nc(C(=O)Nc2cccc(C(F)(F)F)c2)c1CC`, for which the growth inhibition is 2.15% (inactive).

`CCOc1ccccc1NCN1C(=O)c2ccccc2C1=O`: the growth inhibition was -18.3% (inactive). Next, `COc1cc(C2c3cc4c(cc3OC(N3CCNCC3)C2C)OCO4)cc(OC)c1OC` (stereo not given): -3.6% (inactive); `C=C(CCCCCCCCC)CC(=O)SCCNC(=O)CCNC(=O)C(O)C(C)(C)COP(=O)(O)OP(=O)(O)OCC1OC(n2cnc3c(N)ncnc32)C(O)C1OP(=O)(O)O` (stereo not given): -19.6% (inactive).

In the case of `CSc1ccc(C(=C=C=C(c2ccc(SC)s2)c2ccc(SC)s2)c2ccc(SC)s2)s1`, the growth inhibition was -31.9% (inactive). As for `COC1=C(OC)C(=O)C(Sc2ccc3ccccc3c2)=C(Cl)C1=O`, the figure is 91.7% (active); as for `CCOC(=O)NC(N)=O`, 0.4% (inactive). In the case of `CC(=O)N1Cc2c(N)ncnc2C1C` (stereo not given), the growth inhibition was -0.25% (inactive).

In the case of `CCC(=O)Oc1ccc(OCc2ccccc2)cc1`, the growth inhibition was -16.9% (inactive). As for `O=C(O)c1cccc(Br)c1`, the figure is -5.7% (inactive); as for `CCOC(=N)c1ccc(C(=N)OCC)cc1`, -32.5% (inactive).

As to `O=P(O)(O)OC1C(OP(=O)(O)O)C(OP(=O)(O)O)C(OP(=O)(O)O)C(OP(=O)(O)O)C1OP(=O)(O)O.[Cu+2]` (stereo not given), the growth inhibition was -9% (inactive). For the compound `Cc1onc(-c2c(F)cccc2Cl)c1-c1ncc(-c2ccc(Cl)cc2)o1`, the growth inhibition is 29.8% (inactive).

Consider `CSC1C(OC(=O)c2ccccc2)C(COC(=O)c2ccccc2)OC1n1cnc2ncnc(NC(=O)c3ccccc3)c21` (stereo not given), for which the growth inhibition was 6.45% (inactive). As for `CC(NN(C)C(=S)Nc1ccccc1)c1ccccn1` (stereo not given), the growth inhibition is -4.75% (inactive). As for `CCOC(=O)C(=O)C(/C(=N/N(C)C)C(=O)Nc1ccc(C)cc1C)c1nc2ccccc2[nH]c1=O` (stereo not given), the figure is 1% (inactive); as for `CC(=O)c1ccc(N=C2C(=O)Nc3ccccc32)cc1`, 9% (inactive); as for `O=[N+]([O-])c1ccc(-c2nc3ncncc3[nH]2)cc1`, 5.05% (inactive). For the compound `Cc1cc(N=Nc2ccc(N(C)C)cc2)ccn1`, the growth inhibition is 13.7% (inactive). With `C1CCC2(CC1)OCCS2`, the growth inhibition is -1.45% (inactive). On to `O=C1NC2(CCCC2)C(=O)N2CCCC12` (stereo not given), for which the growth inhibition was 0.3% (inactive). Next, `CN(C)/C=N/c1nc2ncn(CCOC(=O)c3ccccc3)c2c(=O)[nH]1`: -11.4% (inactive). For `CN(C)/N=C\c1ccc(C(=O)O)cc1`, the growth inhibition was 28.3% (inactive).

For the compound `CCCCCC[n+]1ccc(C(=O)c2ccccc2)cc1`, the growth inhibition was 0.45% (inactive). `O=C1NNC2(C(=O)N1)c1ccccc1-c1ccccc12`: the growth inhibition was 1.65% (inactive).

In the case of `O=C1NC(=O)C(c2ccc(C(=O)O)cc2)N1` (stereo not given), the growth inhibition was -5.5% (inactive). In the case of `CCCCCCCCOc1ccc(Cl)cc1`, the growth inhibition was -21.6% (inactive). For the compound `Cc1cccc2c1Oc1ccccc1C2NC(=O)OCCc1ccccc1` (stereo not given), the growth inhibition is -8.05% (inactive). For `COc1ccc(C(=O)c2cc(S(=O)(=O)O)c(OC)cc2O)c(O)c1`, the growth inhibition is -13.4% (inactive).

As for `CCNCc1cc(Nc2nc(NC3CCC(N(C)C)CC3)c3ccccc3n2)ccc1OC` (stereo not given), the growth inhibition is 3.45% (inactive).

With `Cc1cc(C)n2nc3c4ccsc4ncc3c2n1`, the growth inhibition was 0.1% (inactive).

For the compound `Cc1c(C(=O)CSc2nc3ccccc3c(=O)n2-c2ccccc2)c(=O)n(-c2ccccc2)n1C`, the growth inhibition was -11.3% (inactive).

As to `NOCCCCON`, the growth inhibition was 0.25% (inactive).

Take `CC12CCC3c4ccc(O)cc4CCC3C1CC(OC1OC(C(=O)O)C(O)C(O)C1O)C2O` (stereo not given): the growth inhibition is 2.4% (inactive). As for `C=CCOC(=O)CC`, the figure is -15.4% (inactive); as for `COc1cc(NCCCCCNC(C)C)c2ncccc2c1`, 35.6% (inactive).
